The target of one experiment is MSX2 (Homo sapiens, UniProt P35548 130-214, R199I). As to the kind of experiment: PBM; 200 nM protein, PBS. The following applies: dsDNA, one strand shown.
Sequence of MSX2 (Homo sapiens, UniProt P35548 130-214, R199I) (P35548 130-214 R199I): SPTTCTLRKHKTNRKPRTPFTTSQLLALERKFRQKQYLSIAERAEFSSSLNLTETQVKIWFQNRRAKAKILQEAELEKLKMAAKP
Sequence of MSX2 (Homo sapiens, UniProt P35548 130-214) (P35548 130-214): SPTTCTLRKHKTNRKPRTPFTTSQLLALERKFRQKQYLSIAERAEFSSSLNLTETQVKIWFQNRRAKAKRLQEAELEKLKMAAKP
Take CTAATCAA: the binding signal is 11 upbm affinity estimate (log intensity, higher = more binding, comparable within an allelic series).

For CGCTCAGC, the binding signal was 9.48 upbm affinity estimate (log intensity, higher = more binding, comparable within an allelic series).

As for CATACTAA, the binding signal was 10.4 upbm affinity estimate (log intensity, higher = more binding, comparable within an allelic series).

On to CAATCAAA, for which the binding signal is 10.9 upbm affinity estimate (log intensity, higher = more binding, comparable within an allelic series).

Consider GAGGTGGC, for which the binding signal is 9.4 upbm affinity estimate (log intensity, higher = more binding, comparable within an allelic series).

As to CCCCTACG, the binding signal is 9.54 upbm affinity estimate (log intensity, higher = more binding, comparable within an allelic series).

With CCAATCAA, the binding signal was 11 upbm affinity estimate (log intensity, higher = more binding, comparable within an allelic series).

As for CCACTGGC, the binding signal was 9.65 upbm affinity estimate (log intensity, higher = more binding, comparable within an allelic series).

In the case of GCCAGGAC, the binding signal is 9.69 upbm affinity estimate (log intensity, higher = more binding, comparable within an allelic series).

With AGGGGCCG, the binding signal is 9.46 upbm affinity estimate (log intensity, higher = more binding, comparable within an allelic series).

Regarding GCTCCAGC, the binding signal was 9.46 upbm affinity estimate (log intensity, higher = more binding, comparable within an allelic series).

As to AATTTTTA, the binding signal is 11.1 upbm affinity estimate (log intensity, higher = more binding, comparable within an allelic series).

Consider AGCTATTA, for which the binding signal is 11.1 upbm affinity estimate (log intensity, higher = more binding, comparable within an allelic series).

With GGCCAGCA, the binding signal is 9.48 upbm affinity estimate (log intensity, higher = more binding, comparable within an allelic series).

In the case of ATGGAAAT, the binding signal was 10.4 upbm affinity estimate (log intensity, higher = more binding, comparable within an allelic series).

Regarding GCAATCAA, the binding signal is 10.9 upbm affinity estimate (log intensity, higher = more binding, comparable within an allelic series).

As to CCTACGGC, the binding signal was 9.61 upbm affinity estimate (log intensity, higher = more binding, comparable within an allelic series).

Turning to GTAATCAA, the binding signal was 11.1 upbm affinity estimate (log intensity, higher = more binding, comparable within an allelic series).

AGCGGGGC: the binding signal is 9.48 upbm affinity estimate (log intensity, higher = more binding, comparable within an allelic series).

As for GGTAATCA, the binding signal was 11 upbm affinity estimate (log intensity, higher = more binding, comparable within an allelic series).

For the sequence CCTGAGCC, the binding signal was 9.54 upbm affinity estimate (log intensity, higher = more binding, comparable within an allelic series).

As to CAGGGCCA, the binding signal was 9.52 upbm affinity estimate (log intensity, higher = more binding, comparable within an allelic series).

Consider AGGCGTGA, for which the binding signal was 9.57 upbm affinity estimate (log intensity, higher = more binding, comparable within an allelic series).

For the sequence TCCGCGGA, the binding signal was 9.48 upbm affinity estimate (log intensity, higher = more binding, comparable within an allelic series).

For GATGTTTA, the binding signal is 10.5 upbm affinity estimate (log intensity, higher = more binding, comparable within an allelic series).

For the sequence CGACAATA, the binding signal is 10.5 upbm affinity estimate (log intensity, higher = more binding, comparable within an allelic series).

On to GATAATCA, for which the binding signal was 10.9 upbm affinity estimate (log intensity, higher = more binding, comparable within an allelic series).

Consider GAGCCGAC, for which the binding signal was 9.44 upbm affinity estimate (log intensity, higher = more binding, comparable within an allelic series).

As to GACCTCCC, the binding signal was 9.42 upbm affinity estimate (log intensity, higher = more binding, comparable within an allelic series).

As to ATAATCAC, the binding signal was 11.1 upbm affinity estimate (log intensity, higher = more binding, comparable within an allelic series).

Take AAATATTT: the binding signal is 10.7 upbm affinity estimate (log intensity, higher = more binding, comparable within an allelic series).

With GAACACCC, the binding signal is 9.57 upbm affinity estimate (log intensity, higher = more binding, comparable within an allelic series).

In the case of ATGATTAC, the binding signal was 10.9 upbm affinity estimate (log intensity, higher = more binding, comparable within an allelic series).

On to ATTAACAC, for which the binding signal is 11.3 upbm affinity estimate (log intensity, higher = more binding, comparable within an allelic series).

Consider AGCGCCGG, for which the binding signal was 9.57 upbm affinity estimate (log intensity, higher = more binding, comparable within an allelic series).

CCTGTGCC: the binding signal is 9.49 upbm affinity estimate (log intensity, higher = more binding, comparable within an allelic series).

As to GAGGAAGC, the binding signal is 9.59 upbm affinity estimate (log intensity, higher = more binding, comparable within an allelic series).

Take GAAGCAGC: the binding signal was 9.64 upbm affinity estimate (log intensity, higher = more binding, comparable within an allelic series).

For ATACATAA, the binding signal is 11 upbm affinity estimate (log intensity, higher = more binding, comparable within an allelic series).

For CCCTAGCG, the binding signal was 9.48 upbm affinity estimate (log intensity, higher = more binding, comparable within an allelic series).

The next experiment addresses MSX2 (Homo sapiens, UniProt P35548 130-214). As to the kind of experiment: PBM; 200 nM protein, PBS. The note with it: dsDNA, one strand shown.
With CGCTCAGC, the binding signal was 9.57 upbm affinity estimate (log intensity, higher = more binding, comparable within an allelic series).

As to CATACTAA, the binding signal is 10.7 upbm affinity estimate (log intensity, higher = more binding, comparable within an allelic series).

GAGGTGGC: the binding signal was 9.42 upbm affinity estimate (log intensity, higher = more binding, comparable within an allelic series).

Turning to CCCCTACG, the binding signal is 9.48 upbm affinity estimate (log intensity, higher = more binding, comparable within an allelic series).

Turning to CCACTGGC, the binding signal is 9.69 upbm affinity estimate (log intensity, higher = more binding, comparable within an allelic series).

For the sequence GCCAGGAC, the binding signal is 9.71 upbm affinity estimate (log intensity, higher = more binding, comparable within an allelic series).

Take AGGGGCCG: the binding signal was 9.56 upbm affinity estimate (log intensity, higher = more binding, comparable within an allelic series).

On to GCTCCAGC, for which the binding signal was 9.45 upbm affinity estimate (log intensity, higher = more binding, comparable within an allelic series).

For AATTTTTA, the binding signal is 11.9 upbm affinity estimate (log intensity, higher = more binding, comparable within an allelic series).

On to AGCTATTA, for which the binding signal is 12.1 upbm affinity estimate (log intensity, higher = more binding, comparable within an allelic series).

As to GGCCAGCA, the binding signal is 9.54 upbm affinity estimate (log intensity, higher = more binding, comparable within an allelic series).

As to ATGGAAAT, the binding signal was 10.7 upbm affinity estimate (log intensity, higher = more binding, comparable within an allelic series).

For the sequence CCTACGGC, the binding signal was 9.61 upbm affinity estimate (log intensity, higher = more binding, comparable within an allelic series).

For AGCGGGGC, the binding signal is 9.55 upbm affinity estimate (log intensity, higher = more binding, comparable within an allelic series).

For CCTGAGCC, the binding signal is 9.53 upbm affinity estimate (log intensity, higher = more binding, comparable within an allelic series).

In the case of CAGGGCCA, the binding signal was 9.57 upbm affinity estimate (log intensity, higher = more binding, comparable within an allelic series).

Regarding AGGCGTGA, the binding signal was 9.37 upbm affinity estimate (log intensity, higher = more binding, comparable within an allelic series).

As for TCCGCGGA, the binding signal is 9.54 upbm affinity estimate (log intensity, higher = more binding, comparable within an allelic series).

The values above are taken from PMC11006913.
